# Results taken from PubChem BioAssay.
# The source made the active and inactive calls.
# Tests used:
# [1] = system: PRMT1 (protein arginine N-methyltransferase 1); assay: PRMT1 binders on small-molecule microarrays, primary screen, biochemical, small-molecule microarray, 635 nm fluorescence (AID 1088); conditions: small-molecule microarray binding, higher = more signal;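 also: binding of Prmt1 protein to compounds spotted on small-molecule microarray slides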
# [2] = yeast growth modulation, basal conditions, primary screen, YJM789 clinical isolate, OD600, 24 h (AID 1089);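 also: growth of clinical yeast isolate S. cerevisiae YJM 789 seeded 1000 cells per well; test concentration not given here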; conditions: S. cerevisiae YJM789 growth, higher = more signal, called active from +8 up or from −8 down
# [3] = fission yeast growth modulation, primary screen, strain 972, OD600, 24 h, no modulator (AID 1090);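 also: basal condition with compound alone and no growth modifier present; test concentration not given here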; conditions: S. pombe 972 growth, higher = more signal, called active from +8 up or from −8 down
# [4] = S. cerevisiae growth modulation with rapamycin, primary screen, strain BY4716, OD600, 96 h (AID 1091); conditions: higher = more signal, called active from +8 up or from −8 down; also: test concentration not given here
# [5] = target: Torsin-1A-interacting protein 2 (Homo sapiens) (UniProt Q8NFQ8); assay: LULL1 binders on small-molecule microarray, primary screen, cell lysate, human LULL1 lysate, 635/667 nm fluorescence (AID 1092); conditions: hLULL1 lysate binding, 635 nm fluorescence, higher = more signal;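 also: probe is lysate of COS7 cells overexpressing human LULL1; score merges per-feature 667 nm fluorescence with signal-to-noise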
# Chain of Torsin-1A-interacting protein 2 (Homo sapiens) (Q8NFQ8 whole entry, looked up): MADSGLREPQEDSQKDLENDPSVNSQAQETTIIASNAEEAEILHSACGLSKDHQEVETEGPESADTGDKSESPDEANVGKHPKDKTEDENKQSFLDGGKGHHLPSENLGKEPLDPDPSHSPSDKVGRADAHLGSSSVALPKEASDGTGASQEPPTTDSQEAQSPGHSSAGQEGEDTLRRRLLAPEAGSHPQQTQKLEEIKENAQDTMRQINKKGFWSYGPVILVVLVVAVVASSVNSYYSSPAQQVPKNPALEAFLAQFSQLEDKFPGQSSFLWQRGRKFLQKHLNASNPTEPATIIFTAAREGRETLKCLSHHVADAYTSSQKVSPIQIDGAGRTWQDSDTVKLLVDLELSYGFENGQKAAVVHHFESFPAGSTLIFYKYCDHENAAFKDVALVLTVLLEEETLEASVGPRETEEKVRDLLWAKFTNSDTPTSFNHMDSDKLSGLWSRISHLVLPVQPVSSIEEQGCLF
# [6] = E. coli growth modulation, two-sided OD650, primary screen, E. coli filamentation project, strain DRC41, 24 h (AID 1093); conditions: OD650, 24 h, higher = more signal, called active from +8 up or from −8 down;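 also: MC1000 strain lacking acrAB efflux and sulA so SOS filamentation is blocked; test concentration not given here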
# [7] = small-molecule microarray binders of probe aLefty2, primary screen, biochemical, biotinylated probe, 635/667 nm fluorescence (AID 1094); conditions: higher = more signal;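 also: score merges spot fluorescence near 667 nm with spot signal-to-noise ratio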
# [8] = system: Noggin (protein binding on small-molecule microarray); assay: Noggin binders on small-molecule microarray, primary screen, biochemical, 635/667 nm fluorescence (AID 1095); conditions: 635 nm fluorescence, higher = more signal;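 also: score merges 667 nm feature fluorescence with signal to noise over triplicate slides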
# [9] = target: Neurogenic locus notch homolog protein 3 (Homo sapiens) (UniProt Q9UM47); assay: NOTCH3 binders on small-molecule microarray, primary screen, biochemical, 635/667 nm fluorescence (AID 1096); conditions: NOTCH3 binding, 635 nm fluorescence, higher = more signal
# Chain of Neurogenic locus notch homolog protein 3 (Homo sapiens) (Q9UM47 whole entry, looked up): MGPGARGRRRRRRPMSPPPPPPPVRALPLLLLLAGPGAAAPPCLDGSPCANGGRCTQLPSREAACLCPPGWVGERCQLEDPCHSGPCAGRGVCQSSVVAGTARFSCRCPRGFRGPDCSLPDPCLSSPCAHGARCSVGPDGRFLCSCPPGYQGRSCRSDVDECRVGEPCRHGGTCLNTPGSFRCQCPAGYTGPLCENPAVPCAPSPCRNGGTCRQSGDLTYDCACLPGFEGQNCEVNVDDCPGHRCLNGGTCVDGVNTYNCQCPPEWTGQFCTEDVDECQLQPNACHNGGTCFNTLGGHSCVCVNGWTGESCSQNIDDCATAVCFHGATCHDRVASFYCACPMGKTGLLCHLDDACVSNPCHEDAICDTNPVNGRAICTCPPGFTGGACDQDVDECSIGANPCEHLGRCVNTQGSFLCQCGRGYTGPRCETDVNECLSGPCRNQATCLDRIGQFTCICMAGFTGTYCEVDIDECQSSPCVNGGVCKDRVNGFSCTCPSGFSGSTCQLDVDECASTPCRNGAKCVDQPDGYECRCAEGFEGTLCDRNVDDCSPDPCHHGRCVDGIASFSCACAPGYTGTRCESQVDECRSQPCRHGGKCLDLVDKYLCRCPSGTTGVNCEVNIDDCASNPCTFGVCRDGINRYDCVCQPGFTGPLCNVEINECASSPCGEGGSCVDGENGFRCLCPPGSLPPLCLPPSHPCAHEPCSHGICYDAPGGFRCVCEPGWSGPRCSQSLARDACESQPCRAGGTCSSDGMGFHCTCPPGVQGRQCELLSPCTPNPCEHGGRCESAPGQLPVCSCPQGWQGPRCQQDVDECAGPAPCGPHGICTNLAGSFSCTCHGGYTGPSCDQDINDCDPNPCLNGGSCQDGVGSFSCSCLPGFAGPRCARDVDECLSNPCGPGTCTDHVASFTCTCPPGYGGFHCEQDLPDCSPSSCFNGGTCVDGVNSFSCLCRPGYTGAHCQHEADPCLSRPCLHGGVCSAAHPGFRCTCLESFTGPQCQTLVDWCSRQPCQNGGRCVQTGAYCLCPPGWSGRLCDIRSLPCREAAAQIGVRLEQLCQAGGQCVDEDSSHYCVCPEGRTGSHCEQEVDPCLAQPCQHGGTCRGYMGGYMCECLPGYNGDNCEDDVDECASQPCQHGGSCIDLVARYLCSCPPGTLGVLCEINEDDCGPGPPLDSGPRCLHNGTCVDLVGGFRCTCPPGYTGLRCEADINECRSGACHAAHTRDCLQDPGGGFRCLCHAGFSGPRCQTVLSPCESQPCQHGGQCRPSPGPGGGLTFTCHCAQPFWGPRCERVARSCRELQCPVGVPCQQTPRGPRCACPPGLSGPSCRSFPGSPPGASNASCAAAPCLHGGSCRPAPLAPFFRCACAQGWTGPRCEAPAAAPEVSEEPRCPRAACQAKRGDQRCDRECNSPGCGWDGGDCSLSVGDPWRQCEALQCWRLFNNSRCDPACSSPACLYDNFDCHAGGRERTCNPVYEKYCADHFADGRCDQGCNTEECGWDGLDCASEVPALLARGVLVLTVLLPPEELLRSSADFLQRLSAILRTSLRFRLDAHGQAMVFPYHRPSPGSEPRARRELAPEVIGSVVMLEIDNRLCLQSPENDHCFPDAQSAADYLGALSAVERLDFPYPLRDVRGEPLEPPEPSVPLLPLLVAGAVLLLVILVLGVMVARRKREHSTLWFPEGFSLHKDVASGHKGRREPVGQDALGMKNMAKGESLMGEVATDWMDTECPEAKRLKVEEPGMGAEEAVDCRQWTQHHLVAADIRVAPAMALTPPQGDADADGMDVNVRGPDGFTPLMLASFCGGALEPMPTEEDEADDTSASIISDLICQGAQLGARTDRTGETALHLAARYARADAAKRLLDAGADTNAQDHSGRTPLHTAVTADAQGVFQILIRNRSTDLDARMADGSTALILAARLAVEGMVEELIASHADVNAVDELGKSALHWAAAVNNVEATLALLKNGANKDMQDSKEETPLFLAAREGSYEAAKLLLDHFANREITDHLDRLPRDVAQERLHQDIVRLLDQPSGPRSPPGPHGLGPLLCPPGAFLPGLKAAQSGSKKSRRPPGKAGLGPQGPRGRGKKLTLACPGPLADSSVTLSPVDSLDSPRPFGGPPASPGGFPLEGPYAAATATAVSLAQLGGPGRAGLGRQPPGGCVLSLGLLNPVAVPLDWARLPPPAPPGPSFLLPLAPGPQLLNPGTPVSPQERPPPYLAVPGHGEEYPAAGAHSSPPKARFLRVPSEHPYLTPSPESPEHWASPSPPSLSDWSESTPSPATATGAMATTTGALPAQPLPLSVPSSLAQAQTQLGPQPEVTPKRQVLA
# [10] = small-molecule microarray binders of probe aEGFR, primary screen, biochemical, biotinylated probe, 635/667 nm fluorescence (AID 1097); conditions: higher = more signal;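 also: probe is a biotinylated anti-EGFR antibody binding compounds printed on slides; score combines fluorescence near 667 nm and signal to noise of each spot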
Compound,composite z-score [1],z-score [2],z-score [3],z-score [4],composite z-score [5],z-score [6],composite z-score [7],composite z-score [8],composite z-score [9],composite z-score [10]
CCOC(=O)C[C@H]1[C@H](OC(=O)c2cc3ccccc3oc2=O)[C@@H](NC(=O)C2CCCCC2)c2cc(OCCCO)ccc2N1C(=O)Cc1ccc(OC)cc1,0.466,0.248 (inactive),0.222 (inactive),-0.295 (inactive),0.727,-0.723 (inactive),0.0424,0.909,0.894,-0.0623
NC(=O)N1C(=O)C2C(C1=O)C1C=C(CCCO)C2C(c2ccc(CN3CCCC3)cc2)N1Cc1cccc(OC(F)(F)F)c1 (stereo not given),1.33,-1.11 (inactive),-2.67 (inactive),-2.1 (inactive),1.28,0.489 (inactive),0.0472,0.623,0.0057,-0.0286
COCCOC(=O)N1C(=O)[C@@]2(c3cc(C#CCCO)ccc31)[C@H](C(=O)N1CCc3cc(OC)c(OC)cc3C1)[C@H]1C(=O)O[C@H](c3ccccc3)[C@H](c3ccccc3)N1[C@@H]2c1ccccc1OCCO,1.55,2.65 (inactive),1.65 (inactive),3.88 (inactive),2.81,0.156 (inactive),-0.0159,1.81,1.1,-0.0564
O=C1OCCC=C[C@H]2OC34C=CCN(c5ccc(Cl)cc5)C(=O)[C@H]3N(CCO)C(=O)[C@@H]4C12 (stereo not given in full),-0.502,-0.237 (inactive),-0.335 (inactive),-0.253 (inactive),-0.241,0.474 (inactive),-0.121,-0.545,-0.0792,-0.194
COCCOC(=O)N1C(=O)[C@@]2(c3cc(C#CC4=CCCCC4)ccc31)[C@H](c1ccccc1OCCO)N1[C@H](c3ccccc3)[C@H](c3ccccc3)OC(=O)[C@H]1[C@@H]2C(N)=O,1.56,0.05 (inactive),-0.96 (inactive),1.69 (inactive),1.66,2.66 (inactive),-0.107,1.39,1.1,-0.0211
COCCOC(=O)N1C(=O)[C@@]2(c3cc(C#CC4=CCCCC4)ccc31)[C@H](C(=O)N1CCc3cc(OC)c(OC)cc3C1)[C@H]1C(=O)O[C@H](c3ccccc3)[C@H](c3ccccc3)N1[C@@H]2c1ccc(O)cc1,1.5,1.68 (inactive),0.94 (inactive),2.7 (inactive),2.68,0.951 (inactive),1.08,0.552,1.16,0.657
C=C(/C(=C/C[C@@H](OC(C)=O)c1ccccc1OCCO)c1cc(C(=O)OC)ccc1OC)C(C)C,0.551,0.343 (inactive),-0.377 (inactive),-0.729 (inactive),0.231,0.505 (inactive),-0.119,0.235,-0.163,0.198
CC(C)c1ccc(NN2C(C(O)C(C)C)C=CC3C(=O)N(c4ccccc4)C(=O)C32)cc1 (stereo not given),1.56,1.39 (inactive),0.313 (inactive),1.39 (inactive),3.53,-0.613 (inactive),0.633,0.284,1.04,0.516
CCCC[C@H]1OB(O)C[C@H]2C1=C(COC)C[C@H]1C(=O)C=CC(=O)[C@H]12,1.42,0.275 (inactive),-1.56 (inactive),-0.293 (inactive),0.117,0.898 (inactive),-0.0798,0.747,0.936,-0.071
CCCC[C@@H](O)C1=C(COC)Cn2c(=O)n(-c3ccccc3)c(=O)n2[C@H]1CO,-0.0379,-1.48 (inactive),-1.13 (inactive),-0.721 (inactive),-0.0333,2.84 (inactive),-0.246,-0.102,-0.62,-0.203
COCCn1c(C(=O)N2CCCC2)cc2c1C[C@H]1CN(C(=O)c3ccccc3)[C@@](Cc3ccccc3)(C(=O)OC)[C@@H]21,1.28,0.448 (inactive),0.105 (inactive),0.573 (inactive),3.11,0.0508 (inactive),0.907,0.386,0.805,0.827
CC(C)C(=C=CC[C@@H](O)c1ccc(OCCO)cc1)CCO,0.693,-1.21 (inactive),-1.32 (inactive),-1.4 (inactive),-0.0081,1.23 (inactive),-0.225,0.96,0.271,-0.146
O=C1C2C=CC(C(O)c3cccs3)N(Nc3ccccc3)C2C(=O)N1c1ccccc1 (stereo not given),-0.435,0.521 (inactive),-0.175 (inactive),0.231 (inactive),3.11,0.0249 (inactive),-0.0329,-0.448,0.365,-0.0583
CC(C)(C)OC(=O)CC[C@]1(C(N)=O)N=C(c2ccc(OCCCO)cc2)O[C@H]1c1ccccc1CN=[N+]=[N-],1.15,1.33 (inactive),0.835 (inactive),0.56 (inactive),3.62,0.528 (inactive),0.314,0.0447,1.08,0.306
CC(C)(C)N1CC=CC23O[C@@H]4/C=C\CCCOC(=O)C4[C@H]2C(=O)N(CCCCCCO)[C@@H]3C1=O (stereo not given in full),-0.0574,-3.01 (inactive),-0.927 (inactive),-0.624 (inactive),1.24,1.42 (inactive),-0.302,-1.19,-0.052,0.252
N#Cc1ccc(C(O)C2C=CC3C(=O)N(c4ccccc4)C(=O)C3N2Nc2ccc([N+](=O)[O-])cc2)cc1 (stereo not given),1.51,-0.107 (inactive),0.602 (inactive),2.45 (inactive),3.13,-0.684 (inactive),0.0913,-0.463,1.09,0.0522
CC(C)C(=C=CC[C@@H](O)c1cccc(OCCO)c1)CCO,-0.102,0.493 (inactive),-0.0344 (inactive),-0.0595 (inactive),1.07,0.739 (inactive),-0.0003,0.305,0.454,0.0241
C=CCC(OC(C)=O)[C@@H]1[C@@H](N(Cc2ccc(-c3cccc(C(F)(F)F)c3)o2)C(=O)Cc2ccc(OC)cc2)c2cc(OCCCO)ccc2N1C(=O)c1ccc2ccccc2n1 (stereo not given in full),-0.538,0.195 (inactive),0.153 (inactive),-0.44 (inactive),0.806,-0.555 (inactive),-0.0998,-0.306,-0.412,-0.0828
[N-]=[N+]=NCc1ccccc1C[C@@]1(C(=O)O)N=C(c2ccc(OCCCO)cc2)O[C@@H]1c1ccccc1CN=[N+]=[N-],1.28,-1.5 (inactive),-3.13 (inactive),-1.55 (inactive),1.59,0.345 (inactive),0.0829,0.34,0.679,0.0264
C[C@H]1NC(=O)C([C@@H](C)OCc2ccccc2)NC(=O)[C@@]23C(=O)N[C@@H](Cc4ccccc4)C2[C@H](C)[C@@]2(C)O[C@H]2C3/C=C/C/C=C\CNC1=O (stereo not given in full),-0.242,0.823 (inactive),-0.389 (inactive),1.06 (inactive),0.721,0.147 (inactive),-0.192,0.797,0.0201,-0.168
CCCCC(=C=CC[C@@H](O)c1ccc(OCCO)cc1)C[C@@H](O)c1ccccn1,1.02,-0.374 (inactive),-1.07 (inactive),-0.689 (inactive),1.18,0.774 (inactive),-0.0825,0.888,0.409,-0.0787
CC[C@H](C)C(=O)O[C@H]1CC[C@]2(C)C3=C(CCC2C1(C)C)[C@]1(C)CC[C@H]([C@H](C)CCCC(C)C)[C@@]1(C)CC3 (stereo not given in full),0.0683,0.737 (inactive),0.14 (inactive),0.17 (inactive),0.125,2.24 (inactive),-0.108,0.296,0.854,-0.0431
CC1(C)OC[C@@]23C=C(Br)[C@@H](C[C@H]12)[C@@]1(CO1)C3=O,-0.0986,0.409 (inactive),-1.24 (inactive),0.125 (inactive),-0.202,-0.665 (inactive),-0.153,0.232,0.378,-0.109
C=CCC(OC(C)=O)[C@@H]1[C@@H](N(Cc2ccc(-c3cccc(C(F)(F)F)c3)o2)C(=O)c2cccc3ccccc23)c2cc(OCCCO)ccc2N1C(=O)c1ccc2ccccc2c1 (stereo not given in full),-0.429,0.611 (inactive),0.609 (inactive),-0.549 (inactive),-0.255,0.0268 (inactive),-0.0728,0.307,-0.1,-0.122
CC(c1ccccc1)C(O)C1C=CC2C(=O)N(c3ccccc3)C(=O)C2N1Nc1ccc(C#N)cc1 (stereo not given),1.55,-2.46 (inactive),1.16 (inactive),37.9 (active),3.88,0.939 (inactive),0.123,0.562,1.04,0.066
CC(C)C[C@H]1NC(=O)[C@@H](C)NC(=O)[C@@]23C(=O)N[C@@H](Cc4ccccc4)C2[C@H](C)[C@@]2(C)O[C@H]2C3/C=C/C/C=C\CNC1=O (stereo not given in full),0.938,-0.904 (inactive),-0.721 (inactive),-0.651 (inactive),1.28,-0.64 (inactive),-0.221,0.407,0.596,-0.0615
CCc1cccc(NC(=O)O[C@H]2[C@H](OC(=O)Nc3ccc4c(c3)OCO4)[C@H](OC(=O)Nc3ccc4c(c3)OCO4)[C@@H](OC)O[C@@H]2CO)c1,1.55,1.5 (inactive),1.09 (inactive),7.36 (inactive),3.05,0.641 (inactive),0.0386,0.795,1.08,-0.13
C=CCOC(=O)[C@H]1[C@@H]2C(=O)O[C@@H](c3ccccc3)[C@@H](c3ccccc3)N2[C@@H](c2ccc(OCCOC(=O)[C@H]3C[C@H]4C(=O)NCC(=O)N4[C@H]3c3ccc(O)cc3)cc2)[C@]12C(=O)Nc1ccc(I)cc12,1.3,0.203 (inactive),0.629 (inactive),4.17 (inactive),0.871,0.47 (inactive),-0.148,0.895,0.672,-0.0531
